Experimental data published in PubChem BioAssay (EPA / NIEHS).
Where “and” joins values, the source holds several entries; their conditions need not be identical. Equal values may be shown once. A structure can be active in one record and inactive in another. Calls of active or inactive are those of the source. The calls were made as follows: active = hit-call score of the fitted dose curve at least 0.9, where 1 is the maximum; inactive = score below 0.9.

What was measured:
[1] = read-out: Interleukin-1 alpha (IL1a), IL1A (gene 3552); experiment: BSK_KF3CT_IL1a: BioMAP Diversity Plus: KF3CT Assay for Interleukin-1 alpha (IL1a) Biomarker Activity (AID 2283070); conditions: primary human keratinocytes with fibroblasts; actives raise or lower the signal
Method in brief: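 Human keratinocyte plus foreskin fibroblast primary co-culture, sampled 24 h after chemical dosing. IL-1a measured by ELISA; responses fitted bidirectionally against DMSO baseline (negative control), so gain or loss of signal both count.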

[2] = read-out: TIMP metallopeptidase inhibitor 2 (TIMP2), TIMP2 (gene 7077); experiment: BSK_KF3CT_TIMP2: BioMAP Diversity Plus: KF3CT Assay for TIMP metallopeptidase inhibitor 2 (TIMP2) Biomarker Activity (AID 2283071); conditions: primary human keratinocytes with fibroblasts; actives raise or lower the signal
Method in brief: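 Human primary keratinocyte/foreskin fibroblast co-culture dosed with chemical and sampled at 24 h. TIMP-2 levels quantified by ELISA; bidirectional fitting against DMSO negative control as baseline.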

[3] = read-out: Transforming growth factor beta 1 (TGFb1), TGFB1 (gene 7040); experiment: BSK_KF3CT_TGFb1: BioMAP Diversity Plus: KF3CT Assay for Transforming growth factor beta 1 (TGFb1) Biomarker Activity (AID 2283072); conditions: primary human keratinocytes with fibroblasts; actives raise or lower the signal
Method in brief: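 Human keratinocyte plus foreskin fibroblast primary co-culture, dosed with chemical for 24 h. TGF-b1 quantified by ELISA. Activity fitted bidirectionally against DMSO negative control as baseline.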

[4] = read-out: C-C motif chemokine 2 (Homo sapiens) (UniProt P13500); experiment: BSK_KF3CT_MCP1: BioMAP Diversity Plus: KF3CT Assay for Monocyte Chemoattractant Protein 1 (MCP1/CCL2) Biomarker Activity (AID 2283073); conditions: primary human keratinocytes with fibroblasts; actives raise or lower the signal
Method in brief: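 ELISA read-out of MCP-1, 24 h post-dose, in primary human skin keratinocytes co-cultured with fibroblasts. Parallel SRB staining monitors cytotoxicity; changes fitted both directions relative to DMSO.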

[5] = read-out: Matrix Metallopeptidase 9 (MMP9), MMP9 (gene 4318); experiment: BSK_KF3CT_MMP9: BioMAP Diversity Plus: KF3CT Assay for Matrix Metallopeptidase 9 (MMP9) Biomarker Activity (AID 2283074); conditions: primary human keratinocytes with fibroblasts; actives raise or lower the signal;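 as to AC50: MMP9 protein level quantified by ELISA in the co-culture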
Method in brief: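 Keratinocyte plus foreskin fibroblast human primary skin co-culture was dosed with chemical and MMP-9 was quantified by ELISA 24 h later. Bidirectional curve fitting used DMSO as negative control and activity baseline.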

[6] = read-out: urokinase plasminogen activator (uPA), PLAU (gene 5328); experiment: BSK_KF3CT_uPA: BioMAP Diversity Plus: KF3CT Assay for urokinase plasminogen activator (uPA) Biomarker Activity (AID 2283075); conditions: primary human keratinocytes with fibroblasts; actives raise or lower the signal
Method in brief: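 Human keratinocyte plus foreskin fibroblast primary co-culture exposed to chemical for 24 h. uPA levels were quantified by ELISA, and activity was fitted bidirectionally against a DMSO negative-control baseline.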

[7] = read-out: CD40, CD40 (gene 958); experiment: BSK_LPS_CD40: BioMAP Diversity Plus: LPS Assay for CD40 Biomarker Activity (AID 2283076); conditions: primary human HUVEC with PBMC; actives raise or lower the signal
Method in brief: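 In the LPS system of human endothelial cells with peripheral blood mononuclear cells, CD40 levels were read by ELISA 24 h post-treatment. Signal changes in either direction were fitted against the DMSO baseline, with parallel SRB protein staining.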

[8] = read-out: E-selectin (Homo sapiens) (UniProt P16581); experiment: BSK_LPS_Eselectin: BioMAP Diversity Plus: LPS Assay for Eselectin Biomarker Activity (AID 2283077); conditions: primary human HUVEC with PBMC; actives raise or lower the signal
Method in brief: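 E-selectin ELISA on LPS-stimulated endothelial cell/PBMC co-cultures, read 24 h post-treatment; gains and losses fitted against DMSO. Parallel SRB staining (0.1% SRB after 10% TCA fixation, 560 nm) flags overt cytotoxicity.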

[9] = read-out: Interleukin-8 (IL8), CXCL8 (gene 3576); experiment: BSK_LPS_IL8: BioMAP Diversity Plus: LPS Assay for Interleukin-8 (IL8) Biomarker Activity (AID 2283078); conditions: primary human HUVEC with PBMC; actives raise or lower the signal
Method in brief: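 ELISA read-out of IL-8 after 24 h chemical treatment of LPS-activated endothelial/PBMC human primary co-cultures. Changes either up or down relative to DMSO; overt cytotoxicity checked by sulforhodamine B staining in parallel wells.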

[10] = BSK_LPS_SRB: Viability Assessment in the BioMAP Diversity Plus: LPS Assay (AID 2283079); conditions: primary human HUVEC with PBMC;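 also: total protein by sulforhodamine B absorbance as a cytotoxicity measure; measured one day after compound addition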
Method in brief: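 SRB viability endpoint: cells fixed with 10% TCA, stained with 0.1% SRB, read at 560 nm, 24 h post-dose. HUVEC/PBMC co-culture; signal change in either direction scored relative to DMSO.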

Chain of E-selectin (Homo sapiens) (P16581 whole entry, looked up): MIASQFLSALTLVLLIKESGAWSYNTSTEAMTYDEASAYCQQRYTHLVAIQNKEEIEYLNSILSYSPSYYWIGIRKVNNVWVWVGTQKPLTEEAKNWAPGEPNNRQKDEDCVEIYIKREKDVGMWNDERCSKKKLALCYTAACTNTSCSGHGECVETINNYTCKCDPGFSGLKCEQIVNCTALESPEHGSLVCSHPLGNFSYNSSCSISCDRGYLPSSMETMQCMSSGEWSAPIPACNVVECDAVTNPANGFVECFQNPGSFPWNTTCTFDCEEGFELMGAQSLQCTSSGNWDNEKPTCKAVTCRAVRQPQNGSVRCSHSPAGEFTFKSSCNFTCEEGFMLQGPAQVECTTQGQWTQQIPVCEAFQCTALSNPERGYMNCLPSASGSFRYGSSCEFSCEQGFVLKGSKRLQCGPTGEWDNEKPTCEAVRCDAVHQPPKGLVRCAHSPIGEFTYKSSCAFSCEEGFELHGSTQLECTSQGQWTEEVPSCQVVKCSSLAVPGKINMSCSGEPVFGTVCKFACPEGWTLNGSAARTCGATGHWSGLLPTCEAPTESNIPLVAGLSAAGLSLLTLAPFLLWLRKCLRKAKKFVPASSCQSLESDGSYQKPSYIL

SMILES	outcome [1]	outcome [2]	outcome [3]	outcome [4]	outcome [5]	outcome [6]	outcome [7]	outcome [8]	outcome [9]	AC50 [10]	outcome [10]	AC50 [3]	AC50 [5]	AC50 [7]	AC50 [8]	AC50 [9]	AC50 [1]	AC50 [4]	AC50 [2]	AC50 [6]
ClC1=C(Cl)[C@]2(Cl)[C@@H]3[C@@H](Cl)[C@H]4O[C@H]4[C@@H]3C1(Cl)C2(Cl)Cl	inactive	inactive	inactive	inactive	inactive	inactive	inactive	inactive	inactive	6.81 µM (active)										
Sc1ccccc1	inactive	inactive	inactive	inactive	inactive	inactive	inactive	inactive	inactive		inactive									
CO/C=C(/C(=O)OC)c1ccccc1COc1cccc(C(F)(F)F)n1	inactive	inactive		inactive		inactive				10.6 µM (active)		5.13 µM (active)	12.7 µM (active)	18.3 µM (active)	7.16 µM (active)	3.06 µM (active)				
O=C(O)C(F)(F)C(F)(F)C(F)(F)C(F)(F)C(F)(F)C(F)(F)C(F)(F)C(F)(F)F	inactive	inactive	inactive	inactive		inactive	inactive	inactive	inactive	53.5 µM (active) and 55 µM (active)	inactive		33.2 µM (active) and 35.9 µM (active) and 30 µM (active)	48.3 µM (active) and 45.1 µM (active)		7.33 µM (active) and 50.3 µM (active)	7.86 µM (active) and 30 µM (active)	17.7 µM (active) and 24.9 µM (active)		
CN(C)CCO	inactive	inactive	inactive	inactive	inactive	inactive	inactive	inactive	inactive		inactive									
CCOC(=O)C(O)(c1ccc(Cl)cc1)c1ccc(Cl)cc1	inactive	inactive	inactive	inactive	inactive	inactive				34.2 µM (active)				26.1 µM (active)	31.5 µM (active)	35.2 µM (active)				
CC(C)C(=O)OCC(C)(C)C(OC(=O)C(C)C)C(C)C (centres undefined)	inactive	inactive	inactive	inactive	inactive	inactive	inactive	inactive	inactive		inactive									
Clc1ccc(C(Cl)(Cl)Cl)cc1	inactive	inactive	inactive	inactive	inactive	inactive	inactive	inactive	inactive		inactive									
C[C@]12CCC(=O)C=C1CC[C@@H]1[C@@H]2CC[C@]2(C)C(=O)CC[C@@H]12	inactive	inactive	inactive	inactive	inactive	inactive	inactive	inactive	inactive		inactive									
O=NN(c1ccccc1)c1ccccc1	inactive	inactive	inactive	inactive	inactive	inactive	inactive	inactive	inactive		inactive									
CCC(C)(CC)c1cc(NC(=O)c2c(OC)cccc2OC)on1	inactive	inactive	inactive	inactive	inactive	inactive	inactive	inactive	inactive		inactive									
Cc1ccc(O)c(C)c1	inactive	inactive	inactive	inactive	inactive	inactive		inactive	inactive		inactive			11.6 µM (active)						
Oc1ccc(C(c2ccc(O)cc2)(C(F)(F)F)C(F)(F)F)cc1										28 µM (active)		23.7 µM (active)	20 µM (active)	18 µM (active)	32.4 µM (active)	32.1 µM (active)	32.1 µM (active)	17.7 µM (active)	21.1 µM (active)	34.2 µM (active)
Cc1cc2c3c(c1)C(c1ccccc1)=N[C@@H](NC(=O)c1ccncc1)C(=O)N3CC2	inactive	inactive	inactive	inactive	inactive	inactive		inactive	inactive		inactive			3.97 µM (active)						
C=CC(N)=O	inactive	inactive	inactive	inactive	inactive	inactive	inactive	inactive	inactive		inactive									
CCCCCCOC(=O)c1ccccc1C(=O)OCCCCCC	inactive	inactive	inactive	inactive	inactive	inactive	inactive	inactive			inactive					20 µM (active)				

SMILES	outcome [1]	outcome [2]	outcome [3]	outcome [4]	outcome [5]	outcome [6]	outcome [7]	outcome [8]	outcome [9]	AC50 [10]	outcome [10]	AC50 [3]	AC50 [5]	AC50 [7]	AC50 [8]	AC50 [9]	AC50 [1]	AC50 [4]	AC50 [2]	AC50 [6]
ClC(Cl)=C(c1ccc(Cl)cc1)c1ccc(Cl)cc1												32.6 µM (active)	20 µM (active)	29.8 µM (active)	30.6 µM (active)	32.1 µM (active)	27.9 µM (active)	20 µM (active)	27 µM (active)	38.7 µM (active)
Nn1cnnc1	inactive	inactive	inactive	inactive	inactive	inactive	inactive	inactive	inactive		inactive									
C=CC(=O)NCNC(=O)C=C	inactive	inactive	inactive	inactive	inactive	inactive	inactive	inactive	inactive		inactive									
CCC(C)(c1ccc(O)cc1)c1ccc(O)cc1	inactive	inactive	inactive	inactive	inactive	inactive		inactive	inactive	20 µM (active)				20 µM (active)						
Oc1c(Cl)c(Cl)c(Cl)c(Cl)c1Cl	inactive		inactive	inactive		inactive		inactive	inactive	15.1 µM (active) and 26.4 µM (active)		15 µM (active)	6.97 µM (active) and 6.46 µM (active)	10.2 µM (active) and 15.2 µM (active)	27.1 µM (active)	33.1 µM (active)	20 µM (active)	10.8 µM (active)	2.02 µM (active) and 17.3 µM (active)	27.4 µM (active)
c1cc2ccc3cccc4ccc(c1)c2c34	inactive	inactive	inactive	inactive	inactive	inactive	inactive	inactive	inactive		inactive									
COc1ccc(O)c(C(C)(C)C)c1	inactive	inactive	inactive	inactive	inactive	inactive	inactive	inactive	inactive		inactive									
CCOCCOC(C)=O	inactive	inactive	inactive	inactive	inactive	inactive	inactive	inactive	inactive		inactive									
CCNc1nc(NC(C)C)nc(SC)n1	inactive	inactive	inactive	inactive	inactive	inactive	inactive	inactive	inactive		inactive									
O=C(O)C(F)(F)C(F)(F)C(F)(F)C(F)(F)C(F)(F)C(F)(F)C(F)(F)C(F)(F)C(F)(F)F							inactive	inactive	inactive	31.3 µM (active) and 56.6 µM (active) and 54.8 µM (active)		30.8 µM (active)	20 µM (active) and 30.2 µM (active) and 27.5 µM (active)	30 µM (active) and 49.1 µM (active)	53.8 µM (active) and 51 µM (active)	46.1 µM (active) and 46.7 µM (active)	33.5 µM (active) and 47.2 µM (active) and 46.8 µM (active)	22.7 µM (active) and 27.9 µM (active) and 18.5 µM (active)	31 µM (active) and 45 µM (active) and 44.7 µM (active)	31.4 µM (active) and 55 µM (active) and 50.7 µM (active)
ClC1=C(Cl)[C@]2(Cl)[C@@H]3[C@H]4C[C@H]([C@@H]5O[C@H]45)[C@@H]3[C@@]1(Cl)C2(Cl)Cl	inactive	inactive	inactive	inactive	inactive	inactive	inactive	inactive	inactive	7.24 µM (active)										
N#Cc1ccc(N(CC(N)=O)CC(F)(F)F)cc1C(F)(F)F	inactive	inactive	inactive	inactive	inactive	inactive	inactive	inactive	inactive		inactive									
COS(=O)(=O)OC	inactive	inactive	inactive	inactive	inactive	inactive	inactive	inactive	inactive		inactive									
O=S(=O)(O)C(F)(F)C(F)(F)C(F)(F)C(F)(F)C(F)(F)C(F)(F)F	inactive	inactive	inactive	inactive	inactive	inactive	inactive	inactive	inactive		inactive					14.6 µM (active) and 43.9 µM (active)				
O=C(NC(=O)c1c(F)cccc1F)Nc1cc(Cl)c(OC(F)(F)C(F)F)c(Cl)c1	inactive	inactive	inactive	inactive	inactive	inactive	inactive	inactive	inactive		inactive									
